Source: PubChem BioAssay (several laboratories)
Hits are enriched below; roughly 2.1% of the tested compounds scored in any of these assays.
PrPC TRFRET – inhibitors of human cell surface prion protein PrPC; P04156; TR-FRET read-out; inhibition, % at 13.8 µM; 370,000 tested, 0.43% active; AID 720596; in the data active = inhibition above about 24%
PrP UTR inh – inhibition of PrP 5' UTR reporter expression. inhibition, % (no concentration beside the values). 340,000 tested, 0.35% active. AID 488862. cell-based PrP 5' UTR mRNA reporter, plate reader; in the data active = inhibition above about 52%
MazEF act – activators of E. coli MazEF toxin-antitoxin RNase. AID 504720. 350,000 tested, 0.32% active. activation, % at 20 µM. FAM/BHQ RNA-DNA oligo cleavage fluorescence, 5 h; in the data active = activation above about 50%
BJeLR viability – kills HRASV12-expressing BJeLR cells; BJeLR (HRASV12) viability, CellTiter-Glo ATP luminescence, 48 h; inhibition, % (no concentration beside the values); 300,000 tested, 0.17% active; in the data active = inhibition above about 50%
PfHsp40 rescue – rescue of PfHsp40-mediated yeast toxicity | S. cerevisiae expressing PfHsp40, growth rescue, ATP luminescence | growth rescue, % at 12.5 µM | 340,000 tested, 0.68% active; in the data active = growth rescue above about 28%, passing the limit was not always enough;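 note: yeast W303a lacking pdr1 and pdr3 grown in galactose medium; growth measured after three days at 30 °C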
VHR inh abs – inhibitors of human VHR1 phosphatase (DUSP3) | recombinant VHR phosphatase, pNPP absorbance | inhibition, % at 13.3 µM | 290,000 tested, 0.52% active; in the data active = inhibition above about 50%
PrPC TRFRET cf – confirmation of inhibitors of cell surface human prion protein; cell surface PrPC level, TR-FRET; inhibition, % at 13.8 µM; AID 743200; 1,500 tested, 65% active; shares compounds with PrPC TRFRET; in the data active = inhibition above about 25%
LD9 tox – kills or reduces viability of LD9 cells in PrPc counter-screen. shares compounds with PrPC TRFRET. 1,500 tested, 29% active. LD9 cells cytotoxicity, luminescence viability. inhibition, % at 13.8 µM. AID 743201; in the data active = inhibition above about 9.5%
Hits are given with their value; 0 = inactive; - = not tested or not shown.

SMILES | PrPC TRFRET | PrP UTR inh | MazEF act | BJeLR viability | PfHsp40 rescue | VHR inh abs | PrPC TRFRET cf | LD9 tox
Cc1nnc(SCC(=O)Nc2cc(C(N)=O)cc(C(N)=O)c2)n1-c1ccccc1 | 45.4 | 0 | 0 | 0 | 0 | 0 | 29.2 | 0
O=C(NCc1cccc(Cl)c1)c1cc(COc2ccc3ncccc3c2)on1 | 24.6 | 0 | 0 | 0 | 0 | 0 | 25.8 | 15.0
C/C(=N\Nc1cc(C)nc(-c2ccccc2O)n1)c1ccccc1 | 0 | 0 | 0 | 0 | 0 | 0 | - | -
COc1cccc2sc3cc(NCCCN4CCOCC4)ccc3c(=O)c12 | 72.1 | 0 | 0 | - | 0 | - | 94.7 | 0
CNC(=O)NC(=O)CSc1nc(-c2cccs2)c(C#N)c(=O)[nH]1 | 120.0 | 0 | 0 | 0 | 0 | 0 | 123.7 | 0
CCOC(=O)N1CCN(c2cc(=O)n(-c3ccc(OC)cc3)c(=O)[nH]2)CC1 | 0 | 0 | 0 | - | 0 | 0 | - | -
CCN(CC(=O)Nc1c(F)cccc1F)C(=O)c1cc(-c2cccs2)nn1-c1ccccc1 | 24.6 | 0 | 0 | 0 | 0 | - | 28.1 | 0
O=C(CSc1nnc(COc2ccc(Cl)cc2)n1Cc1ccco1)Nc1ccc2c(c1)OCO2 | 25.0 | - | - | - | - | - | 0 | 0
CSc1nc(-c2cccs2)c(C#N)c(=O)[nH]1 | 58.9 | 0 | 0 | 0 | 0 | 0 | 87.3 | 0
CN(C)c1ccc(Sc2ccc3nc(N)nc(N)c3c2)cc1 | 32.9 | - | 0 | - | - | - | 34.9 | 15.4
O=C(c1cc(Cl)ccc1O)N1CCN(S(=O)(=O)c2cccs2)CC1 | 0 | 0 | 0 | 0 | 0 | - | - | -
CSc1ncccc1C(=O)Nc1nc(C(C)(C)C)cs1 | 26.6 | 0 | 0 | 0 | 0 | 0 | 26.6 | 0
O=C(CSc1ccc([N+](=O)[O-])cn1)Nc1ccc2c(c1)OCCO2 | 41.2 | 0 | 0 | 0 | 0 | 0 | 0 | 0
NS(=O)(=O)c1c(Sc2ccccc2C(=O)O)ccc2ccccc12 | 34.1 | 0 | 0 | 0 | 0 | 0 | 52.5 | 0
CCCCNC(=O)C1CCC(CNc2nc(=S)[nH]c3ccccc23)CC1 (configuration not stated) | 0 | 0 | 0 | 0 | 0 | 0 | - | -
O=C(CSc1cnc2ccccc2n1)NC1CCCC1 | 33.1 | 0 | 0 | 0 | 0 | 0 | 39.7 | 0
CCOC(=O)c1c(C)[nH]c(C(=O)OCC(=O)Nc2sccc2C(N)=O)c1C | 33.1 | 0 | 0 | 0 | 0 | - | 0 | 44.0
CCCn1nc(NC(=O)c2cccs2)c2cc3ccc(C)cc3nc21 | 0 | 0 | 0 | 0 | 0 | 0 | - | -
O=C(Nc1nc2ccc(F)cc2s1)C1=COCCO1 | 0 | 0 | 0 | 0 | 0 | - | - | -
OC[C@@H]1CN(Cc2ccc(Cl)cc2)C[C@H](n2cnc3c(NC4CCCC4)ncnc32)O1 | 28.2 | - | - | - | - | - | 34.8 | 0
COc1ccc(NC(=O)Cn2cnc3sc(C)c(S(=O)(=O)N4CCOCC4)c3c2=O)cc1Cl | 0 | 0 | 0 | 0 | 0 | 0 | - | -
O=C(O)CSc1ncnc2sc3c(c12)CCCC3 | 29.6 | 0 | 0 | 0 | 0 | 0 | 53.3 | 0
CC(C)(C)c1ccc(S(=O)(=O)N2CCCC(C(=O)NCc3ccco3)C2)cc1 (configuration not stated) | 0 | - | - | - | - | - | - | -
CCN(CC)S(=O)(=O)c1ccc(C(=O)NC(C)(C)C)cc1 | 0 | 0 | 0 | 0 | 0 | 0 | - | -
COc1cccc2sc(Nc3nnc(-c4ccc(F)cc4)o3)nc12 | 26.5 | 0 | 0 | 0 | 0 | 0 | 33.5 | 0
SMILES | PrPC TRFRET | PrP UTR inh | MazEF act | BJeLR viability | PfHsp40 rescue | VHR inh abs | PrPC TRFRET cf | LD9 tox
N#Cc1c(-c2cccs2)nc(SCc2ccc(Cl)cc2)[nH]c1=O | 109.0 | 0 | 0 | 0 | 0 | 0 | 119.1 | 0
COc1ccc(N(C)S(=O)(=O)c2cccc(C(=O)NC3CCCCC3C)c2)cc1 (configuration not stated) | 26.0 | 0 | 0 | 0 | 0 | 0 | 0 | 0
O=C(NCc1cccnc1)c1c(O)c2cccc3c2n(c1=O)CCC3 | 31.9 | 0 | 0 | 0 | 60.1 | 0 | 38.7 | 0
Cc1ccc(-c2nc(C#N)c(NCCc3ccccn3)o2)cc1 | 0 | 0 | 0 | 0 | 0 | 0 | - | -
O=C(CN1CCN(CC(=O)Nc2ccccc2Cc2ccccc2)CC1)Nc1ccccc1Cl | 0 | 0 | 0 | 0 | 0 | 0 | - | -
Cc1ccc(NS(=O)(=O)c2cc(C(=O)NCc3ccccn3)ccc2Cl)cc1C | 47.0 | 0 | 0 | 0 | 0 | 0 | 59.9 | 0
COC1=CC(=O)c2c(ccc3ncnc(N)c23)C1=O | 60.9 | 0 | 0 | - | 0 | - | 84.4 | 98.4
OC(c1ccc(Cl)c(Cl)c1)c1ncc(-c2ccc(C(F)(F)F)cc2)[nH]1 (configuration not stated) | 0 | - | - | - | - | - | - | -
NC(=O)Nc1ccc(C(=O)OCC(=O)N(Cc2ccccc2)C2CCS(=O)(=O)C2)cc1 (configuration not stated) | 0 | 0 | 0 | 0 | 0 | 0 | - | -
O=C(O)CSc1ncnc2sc3c(c12)CCC3 | 46.6 | 0 | 0 | 0 | 0 | 0 | 50.4 | 0
Cc1ccc2nc(-c3ccco3)c(Cc3cccc(F)c3)n2c1 | 0 | - | - | - | - | - | - | -
COC(=O)C1=C(C)N(Cc2cccc(C(F)(F)F)c2)C(=NCc2cc(OC)c(OC)c(OC)c2)NC1CCc1ccccc1 (configuration not stated) | 31.3 | - | - | - | - | - | 26.1 | 0
Cc1ccc(-n2nc3c(=O)n(CCCC(=O)NCc4ccc(C)o4)nc(C)c3c2C)cc1 | 0 | 0 | 0 | 0 | 0 | 0 | - | -
CC(=O)NC(c1ccco1)c1cc(Cl)c2cccnc2c1O (configuration not stated) | 0 | - | - | - | - | - | - | -
N#Cc1ccccc1NC(=O)CSc1nnc(-c2ccc(F)cc2)n1-c1ccccc1 | 37.5 | 0 | 0 | 0 | 0 | 0 | 28.8 | 0
CN(CC(=O)Nc1cccc(Cl)c1)S(=O)(=O)/C=C/c1ccccc1 | 0 | - | 0 | - | - | - | - | -
OC(c1ccccc1)c1nc(-c2cccs2)cs1 (configuration not stated) | 0 | - | - | - | - | - | - | -
CS(=O)(=O)Nc1ccccc1C(=O)N1CCOCC1 | 34.3 | 0 | 0 | 0 | 0 | 0 | 0 | 0
CCN(c1ccccc1)S(=O)(=O)c1ccc2c(c1)CC(C)N2C(=O)C1CC1 (configuration not stated) | 0 | 0 | 0 | 0 | 0 | 0 | - | -
CCOC(=O)c1sc2nc(CC(=O)OC)nc(NCc3ccco3)c2c1C | 0 | 0 | 0 | 0 | 0 | 0 | - | -
CCOC(=O)c1ccc(P(=O)(c2ccccc2)c2ccccc2)cc1 | 0 | 0 | 0 | 0 | 0 | 0 | - | -
O=C(NCCN1CCCCC1)Nc1ccc(F)cc1 | 0 | 0 | 0 | 0 | 0 | 0 | - | -
CCN(CC)C(=O)C1=C(C)N(Cc2ccccc2)C(=O)C(CC(=O)NCc2cccs2)C1 (configuration not stated) | 0 | - | 0 | - | - | - | - | -
N#Cc1c(N)n(C2OC(CO)C(O)C2O)c2ncnc(N)c12 (configuration not stated) | 26.5 | 0 | 0 | - | 0 | - | 30.1 | 33.8
